Among the data in PubChem BioAssay (NCI) are growth values, retold here.

Several values for one entry are separate records, joined by “and”; a condition that tells them apart may be missing. Equal entries are not always repeated. The panel holds about 83,000 compounds, 20% with a hit somewhere; the sample as a whole holds those more often.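 Activity criterion: percent growth below 10, measured after cells in 96-well plates were exposed to a single compound concentration for 48 hours.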 Unmarked numbers belong to inactive results. Activity calls are given as the source filed them.

What all share (assay): NCI-60 one-dose screen, 48 h (100 = growth as untreated, 0 = no growth, -100 = all killed)
Common to all, as to settings: 10 µM unless noted

Test [1] concerns T-47D breast.
Test [2] concerns BT-549 breast.
In test [3] the test system is MDA-MB-435 melanoma.
Test [4] relates to SW-620 colon.
The subject of test [5] is MCF7 breast.
Test [6] deals with HCT-116 colon.
The test system of test [7] is HCC-2998 colon.
Test [8] deals with KM12 colon.

Consider `Cn1cc(-c2cc3ncnc(Nc4ccc(CC(=O)Nc5nc(C(C)(C)C)cs5)cc4)c3s2)cn1`, for which the growth in test [1] was 3.67% (active); in test [2] it was 61.3%; in test [3], 54.6%; in test [4], 53.8%; in test [5], 41.8%; in test [6], 39%. The growth was 74.6% in test [7] and 13.2% in test [8].

Take `CC[C@H](CC[C@@H](C)[C@H]1CC[C@H]2[C@@H]3CC(=O)C4=CC(=O)/C(=C/c5ccc([N+](=O)[O-])cc5)C[C@]4(C)[C@H]3CC[C@]12C)C(C)C`: the growth in test [1] is 89.1%; in test [2] it was 109%; in test [3], 94.4%; in test [4], 110%; in test [5], 84.8%; in test [6], 86.5%. The growth in test [7] was 105%; in test [8] it was 100%.

Take `O=C1Nc2ccc(F)cc2/C1=C\C(=O)c1ccc(NS(=O)(=O)c2ccccc2)cc1`: the growth in test [1] was 96.7%; in test [2] it was 111%; in test [3], 92.5%; in test [4], 43.1%; in test [5] it was 22.5%; in test [6], 56.9%. For the same molecule, the growth was 116% in test [7] and 102% in test [8].

In the case of `CC1(C)CC[C@]23CC[C@]4(C)[C@H](CC[C@@H]5[C@@]6(C)CC[C@H](NCO)C(C)(C)[C@@H]6CC[C@]54C)[C@H]2[C@H]1OC3`, the growth in test [1] is 44.2%; in test [2], 98.5%; in test [3], 38.8%; in test [4] it was -73.5% (active); in test [5], 1.96% (active); in test [6], -9.59% (active). In addition, the growth in test [7] is -24% (active); in test [8], -0.242% (active).

As for `C[C@H]1OCC2(CCN(c3cnc(C(=O)Nc4cc(F)cc5cccnc45)cn3)CC2)[C@H]1N`, the growth in test [1] is 35.3%; in test [2] it was 91.5%; in test [3], 79.7%; in test [4], 4.8% (active); in test [5], 1.15% (active); in test [6], 13.9%. The growth was 78.3% in test [7] and 82.5% in test [8].

As for `CCCC/C(=C\c1ccc(O)c(O)c1)C(=O)NC(Cc1ccccc1)C(=O)C(=O)NCCc1ccc(OC)cc1` (stereo not drawn), the growth in test [1] is 94.9%; in test [2], 84.1%; in test [3] it was 94.3%; in test [4], 101%; in test [5], 95%; in test [6] it was 92.4%. Besides, the results for the growth in test [7] and in test [8] were 102% and 97.9%, respectively.

Take `Cc1ccc([C@H]2c3[nH]c4ccccc4c3C[C@H]3C(=O)N(CCCCCCC(=O)NO)CC(=O)N23)s1`: the growth is 37.3% in test [1]; 90.9% in test [2]; 45.2% in test [3]; 51.9% in test [4]; 32.8% in test [5]; 23.7% in test [6]. Also, the growth in test [7] was 82.4%; in test [8] it was 74.3%.

As to `N#C/C(=C\c1ccc(-c2ccc(Cl)c(Cl)c2)o1)C(=O)Nc1ncc(Cc2ccc(Cl)cc2)s1`, the growth was 17.9% in test [1]; 42.1% in test [2]; 26.9% in test [3]; 10.8% in test [4]; 58.7% in test [5]; 9.52% (active) in test [6]. In addition, the figures for the growth in test [7] and in test [8] were 81.8% and 19.6%, respectively.

As for `O=c1oc2ccc(-c3ccc(F)cc3F)cc2c(=O)n1-c1ccc(Br)cc1F`, the growth in test [1] was 5.88% (active); in test [2], 30.9%; in test [3], 66.9%; in test [4], 79.3%; in test [5] it was 58.5%; in test [6], 57.3%. Further, the growth is 81.5% in test [7] and 61.4% in test [8].

Turning to `CCCCCCCCCC(=O)NC(C)(C)C(=O)N1CCC[C@H]1C(=O)N[C@@H](CC(C)C)C(=O)N[C@@](C)(CC)C(=O)N[C@@H](CCC(N)=O)C(=O)N[C@H](CCC(N)=O)C(=O)NC(C)(C)C(=O)NC(C)(C)C(=O)N[C@@H](CCC(N)=O)C(=O)N[C@H](CC(C)C)C(=O)N[C@H](CO)CC(C)C`, the growth is -34.9% (active) and -12.9% (active) in test [1]; -84.8% (active) and -76.9% (active) in test [2]; -60.3% (active) and -95.4% (active) in test [3]; -83.6% (active) and -50.6% (active) in test [4]; -83.8% (active) and -76.9% (active) in test [5]; -67.5% (active) and 1.05% (active) in test [6]. The growth was -89.2% (active) and -59.5% (active) in test [7]; -89.6% (active) and -89.8% (active) in test [8].

In the case of `COc1cc(C(=O)c2cc(C(C)=O)c3ccc(C)cn23)cc(OC)c1OC`, the growth in test [1] was 37.9%; in test [2], 53.1%; in test [3] it was -12.7% (active); in test [4], 32.4%; in test [5] it was 14.8%; in test [6] it was 18.4%. In addition, the values for the growth in test [7] and in test [8] were 61.6% and 28.6%, respectively.

`CC1CC(=O)C2=C(C1)Nc1ccc(Br)cc1CC2c1c[nH]c2ccc(Br)cc12` (stereo not drawn): the growth was 33.4% in test [1]; 64.9% in test [2]; -18.5% (active) in test [3]; 33.5% in test [4]; 16.7% in test [5]; 24.2% in test [6]. Further, the growth in test [7] is 69.6%; in test [8], 28.1%.

In the case of `CCCCSC1=C(Cl)CN(c2ccccc2)C1=O`, the growth in test [1] is 85%; in test [2] it was 110%; in test [3], 108%; in test [4] it was 106%; in test [5], 51.5%; in test [6] it was 104%. Besides, the growth in test [7] was 105%; in test [8], 93.7%.

Consider `Fc1cc(F)cc(NNC(=S)c2ccccc2)c1`, for which the growth in test [1] was -2.7% (active); in test [2], 17.8%; in test [3] it was 64%; in test [4], 58%; in test [5] it was 37.5%; in test [6], 20.9%. The growth was 87% in test [7] and 49.1% in test [8].

In the case of `COc1ccc(C(C)=C(c2ccc(OCCN(C)C)cc2)c2ccc(OCCN(C)C)cc2)cc1`, the growth was -60.6% (active) in test [1]; -27.3% (active) in test [2]; -75.7% (active) in test [3]; -65.8% (active) in test [4]; -67.6% (active) in test [5]; -81% (active) in test [6]. The growth is -69.4% (active) in test [7] and -8.05% (active) in test [8].

Regarding `CC(C)(C)OC(=O)NCc1ccc(CNc2c([N+](=O)[O-])cnc3ccccc23)cc1`, the growth is 28.1% in test [1]; 54.8% in test [2]; 56.4% in test [3]; 89.6% in test [4]; 40.6% in test [5]; 37.7% in test [6]. In addition, the values for the growth in test [7] and in test [8] were 84.7% and 74.9%, respectively.
